Reference: article PMC5540273 (PLoS ONE, 2017)
Where “and” joins values, the source holds several entries; their conditions need not be identical. Equal values may be shown once. Read-outs that look alike come from different tables or passages of the source.

Columns and labels:
[1] = system: BMPR1A; settings: n = 1
[2] = system: BMPR1B; settings: concentration: 1 μM, replicates: in singlicate; n = 1
[3] = system: BMPR2; settings: n = 1
[4] = system: BMX; settings: n = 1
[5] = system: BRAF; settings: n = 1
[6] = system: T1, BRK; settings: n = 1
T1 construct: gene PTK6

[7] = system: BRSK1; settings: n = 1
[8] = system: BRSK2; settings: n = 1
[9] = system: BTK; settings: n = 1
[10] = system: BUB1; settings: n = 1
[11] = concentration: 1 μM, replicates: in singlicate
[12] = concentration: 1 μM,replicates: in singlicate, 1 µM
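Also: KINOMEscan kinase panel screen.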

| SMILES | %Inh [1, 11] [%] | %Inh [2] [%] | %Inh [3, 11] [%] | %Inh [4, 11] [%] | %Inh [5, 11] [%] | %Inh [6, 11] [%] | %Inh [7, 11] [%] | %Inh [8, 11] [%] | %Inh [9, 11] [%] | %Inh [10, 11] [%] | %Inh ([9]; 1 µM) [%] | %Inh [1, 12] | %Inh [3, 12] | %Inh [4, 12] | %Inh [5, 12] | %Inh [6, 12] | %Inh [7, 12] | %Inh [8, 12] | %Inh [10, 12] |
| --- | --- | --- | --- | --- | --- | --- | --- | --- | --- | --- | --- | --- | --- | --- | --- | --- | --- | --- | --- |
| COc1ccccc1CNC(=O)c1cc(C(=O)c2ccccc2C)c[nH]1 [GSK364507] | 4 | 0 | 7 | 8 | 0 | 12 | 0 | 95.2 | 0 | 33 |  |  |  |  |  |  |  |  |  |
| C[C@@H]1CCCCN1c1cc(-c2ccc3c(N)n[nH]c3c2)nc(N)n1 [GSK2258759] | 0 | 0 | 0 | 12 | 0 | 11 | 0 | 0 | 0 | 0 |  |  |  |  |  |  |  |  |  |
| Cc1cc(-c2ccc3c(c2)CC[C@@H](N[C@@H](C)c2ccccc2)C3)cnc1N.Cl [GW412617] | 0 | 0 | 0 | 50 | 1 | 22 | 0 | 0 | 0 | 17 |  |  |  |  |  |  |  |  |  |
| Cc1cc(N2Cc3ccccc3C2)nc(Nc2ccc(S(=O)(=O)N3CCOCC3)cc2)n1.Cl [GSK1669917] | 0 | 0 | 0 | 11 | 0 | 38 | 0 | 0 | 0 | 21 |  |  |  |  |  |  |  |  |  |
| Cc1cccc(-c2nc(-c3ccc(S(C)(=O)=O)cc3)sc2-c2ccnc(NCCc3ccccc3)c2)c1 | 27 | 6 | 1 | 0 | 95.8 | 0 | 3 | 0 | 0 | 24 |  |  |  |  |  |  |  |  |  |
| Cn1ccc2ncnc(Oc3ccc(NC(=O)Nc4ccccc4)cc3)c21 | 0 | 0 | 0 | 42 | 0 | 6 | 0 | 17 | 0 | 0 |  |  |  |  |  |  |  |  |  |
| Cl.Oc1ccc(-c2nc(-c3ccccc3)[nH]c2-c2ccncc2)cc1 [SB-428218] | 0 | 0 | 20 | 0 | 60 | 26 | 0 | 0 | 21 | 93 |  |  |  |  |  |  |  |  |  |
| Cn1cncc1-c1ccc2ncnc(Nc3ccc(OCc4ccccc4)cc3)c2c1 [GW320571] | 17 | 0 | 0 | 28 | 3 | 15 | 0 | 0 | 0 | 26 |  |  |  |  |  |  |  |  |  |
| Cc1cccc(-c2nc(Nc3ccc4[nH]ncc4c3)c3ccccc3n2)n1 [GW857175] | 60 | 34 | 18 | 15 | 16 | 2 | 0 | 0 | 10 | 65 |  |  |  |  |  |  |  |  |  |
| Nc1nc(-c2nccs2)c(-c2ccnc3ccccc23)s1 [GW693542] | 14 | 10 | 9 | 0 | 0 | 3 | 11 | 0 | 0 | 47 |  |  |  |  |  |  |  |  |  |
| NC(=O)c1nnc2ccccc2c1N | 7 | 10 | 36 | 90.1 | 23 | 9 | 22 | 0 |  | 12 | 43 |  |  |  |  |  |  |  |  |
| Cl.NC(=O)c1cccc(Nc2nccc(Nc3ccc(Oc4cccc(Cl)c4)c(Cl)c3)n2)c1 [GW659008] | 0 | 0 | 3 | 14 | 0 | 69 | 0 | 0 | 0 | 36 |  |  |  |  |  |  |  |  |  |
| Cc1cccc(-c2nc(Nc3cccc(C(N)=O)c3)c3ccccc3n2)n1 [GW876019] | 74 | 0 | 14 | 0 | 0 | 9 | 18 | 0 | 9 | 16 |  |  |  |  |  |  |  |  |  |
| COc1cccc(-c2cc(-c3c[nH]nc3-c3ccccn3)ccn2)c1 [GW680338] | 0 | 0 | 10 | 12 | 12 | 4 | 3 | 0 | 0 | 27 |  |  |  |  |  |  |  |  |  |
| Cc1c(O)cccc1Nc1ccnc2ccc(C(F)(F)F)cc12.Cl [GW466413] | 0 | 44 | 0 | 0 | 69 | 86 | 0 | 0 | 0 | 29 |  |  |  |  |  |  |  |  |  |
| CSc1nn2c(=O)cc(N3CCOCC3)nc2n1Cc1cccc(C(F)(F)F)c1C [GSK2363608] |  | 0 |  |  |  |  |  |  | 0 |  |  | 17% and 0% | 22% and 0% | 8% and 0% | 0% and 5% | 0% and 10% | 7% and 4% | 4% and 0% | 13% and 0% |
| Cc1cc(NCC(c2ccccc2)c2ccccc2)nc(NCc2ccc(C(F)(F)F)cc2)n1 [GW497681] | 0 | 0 | 14 | 18 | 0 | 2 | 0 | 0 | 0 | 35 |  |  |  |  |  |  |  |  |  |
